# How the values were obtained:
# Experiment in all cases: PBM binding z-score (relative to random genomic background probes); higher = stronger binding; sequences stand for … in GC…GCGATTGACAGCGTAGAATGAAGG
# [1] = tested on: RARb homodimer (NR concentration 270 nM)
# Summary of the method: (§1)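 Each nuclear receptor dimer, without ligand, was incubated for 1 h on custom Agilent 4×180K protein-binding microarrays. Binding was detected with antibodies against each partner (one per run), and scanned fluorescence was regression-normalized. The binding z-scores are referenced to random human genomic background probes.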
# [2] = tested on: RARg:RXRa (NR concentration 270 nM, RXRa partner concentration 90 nM)
# Summary of the method: as §1
# [3] = tested on: RARg homodimer (NR concentration 270 nM)
# Summary of the method: as §1
# [4] = tested on: RXRa DBDmut IVT, anti-RXR (DBD mutation: RXRa K156A/R161A, NR concentration 90 nM)
# Summary of the method: as §1
# [5] = tested on: RXRa homodimer (NR concentration 180 nM)
# Summary of the method: as §1
# [6] = tested on: THRa:RXRa (NR concentration 90 nM, RXRa partner concentration 90 nM)
# Summary of the method: as §1
# [7] = tested on: THRa homodimer (NR concentration 90 nM)
# Summary of the method: as §1
# [8] = tested on: VDR homodimer (NR concentration 270 nM)
# Summary of the method: as §1
Sequence,PBM binding z-score [1],PBM binding z-score [2],PBM binding z-score [3],PBM binding z-score [4],PBM binding z-score [5],PBM binding z-score [6],PBM binding z-score [7],PBM binding z-score [8]
CAAACTAGGTCACGATAGGTCAAAGTCGAATGAC,4.88,6.44,6.71,2.13,5.99,4.65,2.39,2.02
CTCGAAAAGTCGTGCTCAGGTGAGTATACCAAAC,0.216,0.157,-0.0265,0.322,0.0508,1.75,0.807,-0.43
ACTATTAGTTGAGACGAGGGCATCCGATAGGTTG,0.79,0.519,0.799,0.829,0.473,2.29,0.321,1.38
AGCACGAGGGCAATGAGTTGATAGCACGGGTGGC,0.927,1.16,1.72,2.14,0.851,0.817,-0.487,3.16
TCTTATAGATCAAAGGTTAAGAAAGCCGAAGCCT,1.4,2.16,1.15,1.21,3.93,1.51,-0.709,0.214
CCTACTGGGCCAAGGCCATTGATCAGTCAAAGCA,0.497,-0.179,-0.0334,-1.15,-0.715,0.101,-0.288,-0.406
TCAGACAGGTGGAGGTAACTCAGGTACGCAGTCG,0.41,-0.00603,-0.245,0.723,0.574,1.48,0.639,-0.21
TGATATAGGTAAACAGGTGAAAGTCCGTAAGTTA,0.629,0.44,0.407,-0.121,0.613,0.68,0.366,0.301
GTACCATGGTGAATAGGTCGTTGATGAGTAGGCG,0.603,0.323,0.274,-0.264,0.592,0.133,-0.299,0.21
GCTAGCAGGCCATTTGGGACACTCAATGACGGGC,-0.366,-0.267,0.308,-0.237,-0.122,0.63,-0.00643,-0.65
GCTATTAGTTGAAAGGGTAACCGAATGATTCTCG,0.907,0.593,0.407,1.01,0.952,0.527,0.212,-0.0669
TCTTGTAGATCAAGCAGGTTAAGAAAGCCTGAGT,0.31,0.0826,-0.299,0.319,0.444,0.331,-0.339,0.113
CGTCCAAGGTCCTAGGAGGTCAGTGAAGACAGAT,2.93,2.53,2.38,0.216,2.14,4.08,0.834,1.06
TTATCAAGGTGAGCTGAGGTCGTTGATCCAACTC,1.62,1.33,1.07,0.397,1.59,4.64,2.47,2.33
ACTATTAGTTGACTTGGGGCAACCGATACGACGC,0.856,0.552,0.701,0.839,0.366,1.29,0.534,0.357
GGAACGAGGGCAAGTTGATTGCAGAGTTTGATGG,1.5,1.62,2.18,2.56,0.967,1.38,-0.0249,2.02
TCTAGCAGGCCAGAGGGTCATTCAAGAGGTACGG,2.65,2.78,2.02,0.504,2.87,1.83,-0.373,1.28
ATCGAAAGGTCGAGGTGAGTTTAGAGAAAGGGAA,3.07,4.88,4.68,1.24,4.47,3.01,0.695,2.21
TCTTGTAGATCAGCAGGTTAAGGAAGCTGGCCAA,0.142,0.132,-0.17,0.474,0.329,0.266,-0.666,-0.598

Sequence,PBM binding z-score [1],PBM binding z-score [2],PBM binding z-score [3],PBM binding z-score [4],PBM binding z-score [5],PBM binding z-score [6],PBM binding z-score [7],PBM binding z-score [8]
TTACCAAGGTGAGCCGAGGTCGTTGATCCAACTC,1.75,1.67,1.38,-0.0655,1.77,4.53,1.49,1.98
TTGCCAAGGTGAAGGTCGTTGATCCCTCTGTAGA,1.62,1.23,1.02,0.0935,1.68,2.31,0.87,0.534
CAAACTAGGTCACCGGAAGGTCAACGTCCGCATG,5.99,8.58,8.16,2.07,7.28,4.63,3.19,2.78
TCTCCTAGGTCAGTTGGTCAGCTAACGAGCTGCC,2.95,3.2,3.85,1.16,1.38,1.79,0.747,0.116
TCTGCTAGGTCAGTTGATCAGCTAACGAGCTGCC,2.08,2.57,3.41,0.576,0.945,1.28,0.115,-0.722
TAGCTTAGGTCATTGGGCCAGTATAGTACGCATC,3.1,4.29,4.56,2.23,3.26,3.37,2.15,1.36
TCTGCTAGGTCAGTTTGTCAGCTAACGAGCTGCC,1.74,1.84,2.44,0.8,0.666,0.996,0.0715,-0.975
ACTATTAGTTGAGTTAGGGCAACCGATACGACGC,0.47,0.417,0.783,0.652,0.292,1.21,0.245,0.368
ATATGTTGGTTATCGGGTCATTCAGTTTGCGCAT,2.89,2.24,1.97,1.61,2.56,3.26,3.07,4
AGAATGATGTTATACGTAGATCAGGGAAGAAAGT,-0.0497,0.194,0.393,-0.231,-0.0318,-0.0993,-0.533,-0.17
CGAACTAGGTGAGAACAGGACAGTGAAGGATGAT,0.34,0.567,0.579,0.0565,0.458,1.21,0.0768,0.286
TCTATTAGTTGAACGGCAACCGACGAGTCCGTTT,-0.12,0.0941,-0.2,1.53,0.254,-0.127,0.107,0.971
GATACAGGGTCAAAGCCAGAGTACGCGTATTGAT,2.86,5.42,4.41,3.04,5.84,3.25,0.312,2.99
GCTTACGGGTCTAAGGTTATAGCATGAATAGAAT,0.97,0.869,0.598,1.27,1.46,2.16,1.21,1.04
TCATAGAGGTAAAAGGTGAAAGTCGGTGTGGTAA,1.72,2.5,0.912,1.01,4,1.97,-0.0823,-0.219
TATACAGGGTCAAAGGCTAGAGTACGAATGTCGA,3.57,5.5,5.45,2.73,6.82,3.44,1.01,3.25
ATATGTAGGTTATCGGGTTATTCAGTTTGCGCAT,1.48,1.3,1.01,1.14,1.6,1.78,1.58,2.11
CGTCCAAGTTCAGCAGGTCAGTGAAAGCGACGTG,3.8,3.81,3.65,3.67,2.52,1.96,0.713,3.65
TCTTGTAGATCAACAGGTGGTTAAGAAAGATCGA,-0.322,-0.241,-0.25,0.571,-0.126,-0.453,-0.243,-0.227

Sequence,PBM binding z-score [1],PBM binding z-score [2],PBM binding z-score [3],PBM binding z-score [4],PBM binding z-score [5],PBM binding z-score [6],PBM binding z-score [7],PBM binding z-score [8]
TCTTCTAGATCAATAGAGGTTAAGAAAGTGCGCT,1.17,1.06,0.808,0.902,1.4,1.96,-0.514,0.255
GCTTACGAGTCAAAGGTTATAGCATGAATAGAAT,1.24,2.58,1.09,0.218,5,1.76,-0.786,-0.176
CGTCCAACGTCAATGCTAGGTCAGTGAAAGCATT,2.01,1.36,1.14,0.107,0.267,1.6,0.388,-0.0849
GCCAGTTGGTCAGTAAAAGGTCACACACCGGTCG,5.25,5.38,4.92,0.354,5.25,3.38,1.65,1.83
AGAATGAGGTTAAGATCAGTGAAACAGAATACAT,0.841,2.07,1.34,0.64,2.31,2.31,0.766,0.283
GCTTGTAGATTAAGGTTAAGAAAGACTAAGCTAA,0.241,0.49,0.267,0.113,0.645,2.08,0.778,-0.232
CAAACTAGGTCACAGGAAGGTCAAAGTCCGCATG,5.1,7.79,7,2.17,6.07,4.36,2.46,3.1
GCGACTGGAGCAAAGCAGGTTACCATAAGGTTGG,0.0117,-0.319,-0.395,-0.723,0.0642,1.75,-0.495,-0.492
AGAACGAGGGCACGCTGAGTTGGTAGCAGAGTAG,1.01,1.69,2.37,1.55,1.19,1.56,-0.105,0.953
AGAATGAGGTAATACGTAGATCAGGGAAGAAAGT,-0.0706,0.35,0.314,-0.0157,0.428,1.39,0.304,-0.472
ACTTACGGGTCAACAAGGTTATAGCACGCGTATA,3.84,5.44,5.07,2.33,5.87,4.04,1.05,2.78
CCTTACGGGTCAAGGTCATAGCACGGGTGGTACG,4.87,6.23,6.45,2.02,7.01,4.18,3.42,3.71
TCTAGCAGGCCAGAGGGTCACTCACGAGGTACGG,2.69,2.68,2.14,0.0334,2.44,1.61,0.0798,0.852
AGTCAAAGTTCAGGACGAGGTAACGTAAAGCACG,3.25,4.81,4.53,2.83,2.9,3.87,1.81,2.08
CAGCCTAGGTCAGGGCCAGTCTAGGAGGAACGTT,2.6,2.83,3.7,-0.45,1.5,1.98,0.28,-0.275
ACAGACAGGTGACGAAGGTAACTCAGGCTATCAT,0.451,0.549,0.697,-0.564,0.578,1.03,0.0235,-0.374
AGTCAAAGTTCACCAGGTAACGTAAGATTCAGCT,4.3,6.02,6.53,4.1,5.25,2.88,0.769,4.32
ACTAGTTGGTCCGCTGAGGTCACACACAATTCGG,3.85,3.69,2.81,1.37,3.71,4.4,5.42,4.08
CGTCCACGGTCATAGGAGGTCAGTGAAGACAGAT,3.91,3.21,3.97,0.535,2.05,4.28,0.603,1.18

# — the supplement of paper PMC6555819
